According to PubChem BioAssay AID2675 (National Center for Advancing Translational Sciences (NCATS), 2010):
Hit rate of the full screen: of about 280,000 compounds, about 100 (0.036%) were called active. Inconclusive results (about 11%) are left out. Calls follow the shape of the dose curve; as a rule, active = well fitted inhibition curve with a large enough effect in the signal ratio, with a control signal flat (not every such curve was filed as active); inconclusive = small, poorly fitted or top-dose-only effect, or effect the other way, or a change in a side signal; inactive = no such curve, though single readings can be large or run the other way; the % refers to the signal ratio. The list comes from a sample in which actives are over-represented; it also holds similar structures and randomly drawn compounds.

biological target: Muscleblind-like protein 1 (Homo sapiens) (UniProt Q9NR56); test: qHTS Assay for Inhibitors of MBNL1-poly(CUG) RNA binding; conditions: TR-FRET MBNL1-His/biotin-(CUG)12 binding, 665/545 ratio; series mostly up to 57.5 µM
Description: NIH Chemical Genomics Center [NCGC] NIH Molecular Libraries Probe Production Centers Network [MLPCN] MLPCN Grant: R03 MH087421-01 Assay Submitter (PI): Charles Thornton NCGC Assay Overview: Expanded CTG repeats in the 3' untranslated region of the DM protein kinase (DMPK) gene causes type I myotonic dystrophy (DM1). DM1 is a multi-systemic disease with a prevalence of 1/7000. Clinical features include myotonia, progressive muscle weakness and wasting, cardiac arrhythmia, insulin resistance, hypersomnolence, cataracts, and other symptoms. The pathogenic effect of expanded CTG repeats stems from deleterious effects of the mutant transcript. CUGexp mRNA accumulates in nuclear foci and sequesters proteins of the muscleblind family, of which MBNL1 is the most common family member in skeletal muscles. The binding interaction between MBNL1 and CUGexp tracts leads to deregulation of alternative splicing and is therefore a key molecular step in the pathogenesis of DM1. To target this binding interaction, we optimized a protein-RNA binding assay in 1536-well format for identification of small molecule inhibitors of biotinylated (CUG)12 and his-tagged MBNL1 binding. Protein-RNA complex of MBNL1-His and Biotin-(CUG)12 captures the detection reagents terbium-labeled anti-His antibody and streptavidin conjugated XL665. This brings the terbium label within close proximity to XL665 to allow time-resolved fluorescence resonance energy transfer (TR-FRET). Inhibitors of MBNL1-(CUG)12 binding will disrupt TR-FRET.
NCGC Assay Protocol Summary: This is a TR-FRET binding assay with MBNL1-His and Biotin-(CUG)12 RNA. The assay uses a ratiometric measurement. In the presence of MBNL1-(CUG)12 complex, the excitation energy is transferred to the XL665 acceptor label, causing emission at 665nm, while the 545nm donor signal […]. Data were normalized to the controls for basal activity (buffer only) and 100% activity (with MBNL1-(CUG)12). […] The final titration was 92 nM to 58 uM. (3) Add 1 ul of terbium labeled anti-His antibody (0.055 ng/ul final concentration) (4) Add 1 ul of streptavidin-XL665 (5 nM final concentration) (5) Incubate 60 min at room temperature (6) Detect the assay plate in a EnVision plate reader (PerkinElmer) with Ex=340 nm, Em1=665 nm and Em2=545 nm. Keywords: mytonic dystrophy type I, DM1, muscleblind like 1, MBNL1, CUG expansion, protein-RNA binding inhibitor, high throughput screening, MLSMR, MLSCN, NIH Roadmap, qHTS and NCGC
% is scaled to controls: 0 for no effect and ±100 for the full control effect.

Muscleblind-like protein 1 (Homo sapiens), sequence (Q9NR56 whole entry, looked up): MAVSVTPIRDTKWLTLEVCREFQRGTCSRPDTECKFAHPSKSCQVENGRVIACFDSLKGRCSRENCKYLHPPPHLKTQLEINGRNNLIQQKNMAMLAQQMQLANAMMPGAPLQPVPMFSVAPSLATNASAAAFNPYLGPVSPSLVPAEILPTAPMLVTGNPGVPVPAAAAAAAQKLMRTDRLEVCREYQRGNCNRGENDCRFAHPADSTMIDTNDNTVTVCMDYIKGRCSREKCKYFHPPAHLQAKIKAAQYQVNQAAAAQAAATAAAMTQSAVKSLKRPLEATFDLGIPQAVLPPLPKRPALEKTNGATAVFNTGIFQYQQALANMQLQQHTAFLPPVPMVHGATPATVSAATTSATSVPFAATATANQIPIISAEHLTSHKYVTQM

Activity change, negative = inhibition, inactive:
Cc1ccc(CS(=O)Cc2ccc(C(=O)N3CCOCC3)o2)cc1 (stereo unspecified)
CC(C)CN(Cc1c(O)ccc2c(=O)c(-c3ccccc3)coc12)CC(C)C
COc1ccccc1CCNS(=O)(=O)c1cn(C)nc1C
COc1ccc2[nH]c(=O)c(CN(Cc3cccnc3)S(=O)(=O)c3ccccc3F)cc2c1
CCc1ccc(OCC(=O)NCC(c2ccc(Cl)cc2)N2CCCCC2)cc1 (stereo unspecified)
COc1cccc(CNC(=O)Cn2c(=O)oc3cc(S(=O)(=O)N4CCCCC4)ccc32)c1
CC(C)c1ccc(NC(=O)C2CCCN(S(=O)(=O)c3cccnc3)C2)cc1 (stereo unspecified)
COc1cccc(C2CC(c3cccs3)=NN2C(=O)CSC2=NCCS2)c1OC (stereo unspecified)
CCN1CCN(c2sc(S(C)(=O)=O)nc2S(=O)(=O)c2ccc(Cl)cc2)CC1
CCOc1ccc(NC(=O)C2CCN(C(=O)N3CCOc4ccccc43)CC2)cc1
COc1ccc(C(=O)NC2CCN(C(=O)Nc3ccc(F)cc3)CC2)cc1
CCc1ccccc1N(CC(=O)NCC1CCCO1)C(=O)CCC(=O)Nc1nccs1 (stereo unspecified)
CCNC(=O)N1CCCC(C(=O)c2ccc(-c3ccccc3)cc2)C1 (stereo unspecified)
CS(=O)(=O)Nc1cccc(C2=NN(C(=O)c3cccc(F)c3)C(c3cccs3)C2)c1 (stereo unspecified)
CCCC[C@]12Cc3cc(OC)c(OC)cc3C(O1)C1=C(CC3(CCCCC3)OC1=O)O2 -1.93% [at 11.5 µM]
Cc1ccc(-n2nc3c(=O)n(C(C)C(=O)NCc4ccc5c(c4)OCO5)nc(C)c3c2C)cc1 (stereo unspecified)
Cc1ccc(C)c(NC(=O)c2cc(-c3cc(C)cc(C)c3O)n[nH]2)c1
O=C(NCc1ccccc1)c1onc(CSc2nc3ccccc3[nH]2)c1C(=O)NCc1ccccc1
CCCCC(=O)Nc1ccccc1N1CCN(c2ccc(F)cc2)CC1
COc1cc(C(=O)NCc2cc3cc(Cl)ccc3n2C)cc(OC)c1OC
CC(=O)c1cccc(NC(=O)CN2C(=O)c3cccnc3Oc3ccc(Cl)cc32)c1
Cc1ccc(Cn2c(=N)c(S(=O)(=O)c3ccc(C)cc3)cc3c(=O)n4ccccc4nc32)cc1
O=C(c1ccccc1)N1CCC(CC2CC(c3ccc(Cl)cc3)=NO2)(C(=O)NCC2CCCCC2)CC1 (stereo unspecified)
O=C(c1ccco1)N1CCN(Cc2cccc(C(F)(F)F)c2)CC1
COc1cccc(OCC(O)CNC(=O)c2oc3c(C)c(C)ccc3c2C)c1 (stereo unspecified)
CC(C)c1ccc(N(C(=O)c2ccco2)C(C(=O)NC2CCCC2)c2cccnc2)cc1 (stereo unspecified)
COc1ccc(-c2nn(-c3ccccc3)cc2/C=C2/SC(=S)N(CCCC(=O)O)C2=O)c(C)c1
COc1ccc2c(C)c(CCC(=O)NC3CC3)c(=O)oc2c1C
COc1ccccc1NC(=O)C1CCN(C(=O)c2ccc(C(C)(C)C)cc2)CC1
COc1cccc(CNS(=O)(=O)c2ccc3c(c2)CC(C)N3C(C)=O)c1 (stereo unspecified)
O=C(C1CCCN(S(=O)(=O)c2ccccc2)C1)N1CCN(c2ccc(F)cc2)CC1 (stereo unspecified)
OC(CNCCc1ccc(Cl)cc1Cl)COc1ccccc1 (stereo unspecified)
COc1cnc(-c2ccccn2)nc1Oc1ccc(C(C)(C)C)cc1
Cc1ccc(-c2csc(NC3OC(=O)c4ccccc43)n2)cc1 (stereo unspecified)
COc1ccc(-c2nc3ccccc3c(=O)n2CCc2ccc(O)cc2)cc1
CS(=O)(=O)N(CC(=O)N1CCOCC1)c1cccc(Cl)c1Cl
O=C1CCN(Cc2ccccc2)CCN1[C@H](CSc1ccccc1)c1ccccc1
COc1ccc2c3c(c(=O)oc2c1)C1O[C@](CCCCN2C(=O)c4ccccc4C2=O)(Cc2c1ccc1ccccc21)O3 -13% [at 11.5 µM]
CCOC(=O)C1(CCOc2ccccc2)CCN(Cc2cc(OC)cc(OC)c2)CC1
C=CCSc1nnc(N2C(=O)C(O)=C(C(=O)c3ccco3)C2c2ccc(F)cc2)s1 (stereo unspecified)
O=C(O)c1ccc2c(=O)n3c(nc2c1)/C(=C/c1ccc(OC(F)F)cc1OC(F)F)CC3
Cc1ccccc1NC(=S)NC(=O)Cc1ccc(Cl)cc1
CC(=O)N1CCC(C(=O)OCc2ccc(Cl)cc2)(c2ccccc2)CC1
O=C(Nc1ccc(F)cc1)c1ccc(S(=O)(=O)NCc2cccnc2)cc1
COc1ccc(OC)c(NC(=O)CN(C)CCOc2ccc(Br)cc2)c1
Cc1cc2c(c(=O)n1Cc1ccccc1)C1O[C@](CCCCN3C(=O)c4ccccc4C3=O)(Cc3ccccc31)O2 41.3% [at 11.5 µM]
CC(=O)c1cc2c(cc1NC(=O)Cn1nc(-c3ccc(F)cc3)ccc1=O)OCO2
CN(C(=O)CN1C(=O)/C(=C/c2ccc(Cl)cc2)SC1=S)C1CCS(=O)(=O)C1 (stereo unspecified)
COC(=O)c1cc(S(=O)(=O)Nc2ccc(C)c(F)c2)c[nH]1
Cc1cc(=O)oc2c3c(cc(OCC(=O)NCc4ccccn4)c12)OC(C)(C)CC3
CCOc1c(OC)cccc1C(=O)NCC1(c2ccccc2)CCCC1
Cc1ccc(S(=O)(=O)N2CCN=C2SCc2c(F)cccc2Cl)cc1
CCOc1ccc(N(CC(=O)NCCc2ccc(F)cc2)S(=O)(=O)c2ccccc2)cc1
Cc1cc2oc(=O)cc(CN(C)Cc3ccc(OC(F)F)cc3)c2cc1Cl
CCN(CC(=O)Nc1ccc(C)c(S(=O)(=O)N(C)C)c1)Cc1ccccc1
COc1ccc(Oc2cn[nH]c2-c2ccc(OC)cc2O)cc1
CSc1ccccc1OCc1cc(C(=O)N(C)CCc2c(C)n[nH]c2C)no1
Cc1nc2nc(SCC(=O)Nc3cccc(F)c3)[nH]c2cc1Br
CN(Cc1ccccc1)C(=O)c1ccc(COc2ccccc2)cc1
COc1cc(CCC(=O)N2CCN(c3ccccc3Cl)CC2)cc(OC)c1OC
COc1ccc(COC(=O)c2ccc(Cl)c(S(=O)(=O)N3CCOCC3)c2)cc1F
COc1ccc(NC(=O)c2sc3nc(C)nc(N4CCN(c5ccccn5)CC4)c3c2C)c(OC)c1
C=CCSc1nc2c(c(=O)[nH]c(=O)n2C)n1Cc1ccccc1
CCOC(=O)N1CCN(Cc2nc3cc(NC(=O)CC)ccc3n2CC)CC1
O=C(Nc1ccc(S(=O)(=O)N2CCCCCC2)cc1)c1c(F)cccc1F
CCn1cc(CN2CCN(CC(C)(C)C)C(CCO)C2)c2ccccc21 (stereo unspecified)
N#Cc1ccccc1S(=O)(=O)N1CCN(C(=O)c2cc(-c3ccccc3)nn2-c2ccccc2)CC1
COc1ccc(-c2cc(C(=O)N3CCN(Cc4ccc5c(c4)OCO5)CC3)on2)cc1OC
Cc1ccc(OCC(=O)NC(C)c2ccccc2)cc1C (stereo unspecified)
CCOC(=O)N1CCC(N2Cc3cccc(C(=O)Nc4c(C)cccc4CC)c3C2=O)CC1
CC(C)C[C@@H](COc1ccccc1)N1CCN(CC(C)C)CCC1=O
O=C(c1ccccc1F)N(Cc1ccccc1)Cc1ccccc1
Cc1cc(CN(C)C(=O)c2cc(COc3ccc(C)c(C)c3)on2)n[nH]1
Cc1ccc2nc(SCC(=O)NC3CCCC3)[nH]c2c1
CCC(C(=O)OC)n1cnc2scc(-c3ccc(C)cc3)c2c1=O (stereo unspecified)
Cc1[nH]c(C)c(S(=O)(=O)N2CCN(c3cccc(C(F)(F)F)c3)CC2)c1C(=O)N1CCCC1
FC(F)(F)c1nnc2c3ccccc3c(Cl)nn12
CCn1c(=S)sc2c(=O)n(CC(=O)Nc3cccc(Br)c3)c(C)nc21
CSc1ccc(S(=O)(=O)N2CCC(C(=O)NCCc3ccccc3)CC2)cc1
C=CCc1cccc(/C=N/NC(=O)COc2ccc(-n3cnnn3)cc2)c1O
COc1cc(C(=O)NCC2(c3ccccc3)CCCC2)ccc1OC(C)C
CN(CC1CCCN(CCc2cccc(C(F)(F)F)c2)C1)C(=O)c1ccc2nc[nH]c2c1 (stereo unspecified)
COc1cc(/C=C/C(=O)N2CCc3ccccc3C2)cc(OC)c1OC
Cc1cccc(C(=O)N2CCCC(Nc3ccc(C(C)C)cc3)C2)n1 (stereo unspecified)
COc1ccc(NC(=O)c2cccc3c2C(=O)N(CC2CCCO2)C3)cc1OC (stereo unspecified)
CCCCc1nc2cc(C(=O)N3CCCCC3CCO)ccc2o1 (stereo unspecified)
CCCCC(C(=O)NC(C)(C)C)N(Cc1ccccc1)C(=O)c1snc(C(N)=O)c1N (stereo unspecified)
Cc1sc2ncn(CC(=O)NCCCC(=O)N3CCN(c4ccccc4F)CC3)c(=O)c2c1C
CN(C)C(=O)CCC(=O)N1CCCCC1C(=O)Nc1ccc(Oc2ccccc2F)cc1 (stereo unspecified)
COc1ccc(OC)c(CCNC(=O)c2nn(C)c3c2CS(=O)(=O)c2ccccc2-3)c1
Cc1ccccc1N1CCN(S(=O)(=O)c2ccc3ccccc3c2)CC1
CC1C(=O)Nc2ccc(S(=O)(=O)N3CCN(c4ccccc4F)CC3)cc2NC1=O (stereo unspecified)
Cc1cnc(C)c(N2CCN(C(=O)C3CCC(=O)N(CCc4cccc(F)c4)C3)CC2)n1 (stereo unspecified)
Cc1cc(=O)n2[nH]c(-c3cccc(Cl)c3)cc2n1
CNC(=O)c1sc(Nc2ccc(OCc3ccccc3)cc2)nc1C
Cc1ccc(-c2ccc(=O)n(Cc3ccc(F)cc3Cl)n2)cc1
CC1CCCN(CCCNC(=O)CN2C(=O)COc3ccc(S(=O)(=O)N4CCOCC4)cc32)C1 (stereo unspecified)
Cc1c(C(=O)NCC(c2ccco2)N2CCCC2)oc2ccc(Cl)cc12 (stereo unspecified)
CC(C)(C)c1ccc(C(=O)N2CCN(CCNC(=O)C(=O)Nc3ccc(F)cc3)CC2)cc1
COc1ccc(C)cc1Nc1n[n+](-c2ccccc2)c(-c2cccc(Cl)c2Cl)s1
COc1ccc(CNS(=O)(=O)c2ccc(NC(=O)N3CCCCC3)cc2)cc1
